# Assay results taken from PubChem BioAssay (Tox21).
# Where “and” joins values, the source holds several entries; their conditions need not be identical. Identical values can stand only once. Records with an inconclusive call do not appear. A call without a number means that no potency is given here. A structure can be active in one record and inactive in another. Calls of active or inactive are those of the source. Unless noted, the call rests on the fitted dose curve; in most records, active means well fitted curve in the direction sought with a large enough effect in the repeat runs; inconclusive means weak or mixed curves; inactive means no such curve, though single readings can be large; an effect the other way counts as inactive or inconclusive.
# Columns and labels:
# [1] = qHTS assay to identify small molecule agonists of H2AX (AID 1224845; active means well fitted activation curve with a large enough effect in the signal ratio in the repeat runs, not every such curve was filed as active; the % refers to the signal ratio; further: potency means the concentration at half of the fitted maximal effect)
# Method in brief: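 Wild-type CHO-K1 cells plated overnight, then exposed 3 hr at 37C to compounds at 15 concentrations (0.76% DMSO). Lysed, then HTRF anti-pH2AX(S139)-cryptate/anti-H2AX-d2 detection after 24 hr at room temperature; emissions 665 and 620 nm.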
# [2] = qHTS assay to identify small molecule agonists of the hypoxia (HIF-1) signaling pathway (AID 1224846; active means well fitted activation curve with a large enough effect in the signal ratio in the repeat runs, not every such curve was filed as active; the % refers to the signal ratio)
# Method in brief: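 ME-180 HRE-bla reporter cells; compounds in DMSO, 17 h at 37C; read-out beta-lactamase via CCF4-AM FRET.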
# [3] = qHTS assay to identify small molecule agonists of H2AX - cell viability counter screen (AID 1224847; calls by dose curve; further: top concentration of the series differs between compounds; nearly all actives have a fitted effect of over 30% in size)
# Method in brief: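 CHO-K1 wt, 1000 cells/well, o/n 37C; cpds 15 conc, 3 h 37C, 0.76% DMSO; CellTiter-Glo, 30 min RT, luminescence.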
# [4] = qHTS assay to identify small molecule antagonists of the estrogen related receptor (ERR) signaling pathway from Tox21 library (AID 1224848); further: nearly all actives have a fitted effect of over 50% in size
# Method in brief: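 Tox21 10K compounds in DMSO tested for ERR pathway antagonism in NTP's ERR cell line; 18 h, 37 C exposure; ONE-Glo luminescence.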
# [5] = qHTS assay to identify small molecule agonists of the estrogen related receptor (ERR) signaling pathway from Tox21 library (AID 1224849; calls by dose curve; further: nearly all actives have a fitted effect of over 15% in size); settings: ERR reporter cell line, ONE-Glo luciferase, 18 h
# Method in brief: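 Luciferase activity in ERR pathway reporter cells served as the agonist readout; exposure lasted 18 h at 37 C, with ONE-Glo detection after 30 min at room temperature.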
# [6] = qHTS RealTime-Glo MT Cell Viability Assay in HepG2 cells - 24 hour (AID 1224867); further: nearly all actives have a fitted effect of over 50% in size
# Method in brief: (§1)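 Cells + NanoLuc/prosubstrate dispensed (600 cells/well) → 5 h at 37 C/5% CO2 → compounds in DMSO transferred → 40 h incubation at 37 C, luminescence read at 0, 8, 16, 24, 32, 40 h.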
# [7] = qHTS RealTime-Glo MT Cell Viability Assay in HEK293 cells - 32 hour (AID 1224868); further: nearly all actives have a fitted effect of over 50% in size; further: potency means the concentration at half of the fitted maximal effect
# Method in brief: (§2)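 Tox21 10K qHTS, HEK293, 600 cells/well, RealTime-Glo reagent co-dispensed with cells; 5 h preincubation, compound by pintool, 37 C, luminescence at 0–40 h.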
# [8] = A CellTox Green Cytotoxicity Assay to monitor cytotoxicity in HEK293 cells - 0 hour (AID 1224869); further: nearly all actives have a fitted effect of over 50% in size
# Method in brief: (§3)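 Real-time, in one plate: 600 HEK293 cells/well with dead-cell DNA dye, pinned compound after 5 h, 37 C incubation over 40 h; viable cells give no appreciable fluorescence.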
# [9] = qHTS RealTime-Glo MT Cell Viability Assay in HepG2 cells - 40 hour (AID 1224870); further: nearly all actives have a fitted effect of over 50% in size
# Method in brief: (§4)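 HepG2 cells mixed with RealTime-Glo MT reagents (NanoLuc plus cell-permeant prosubstrate) were seeded at 600 cells/well, incubated 5 h at 37 C/5% CO2, then pinned with compounds in DMSO; nonlytic luminescence tracked viability during 40 h treatment.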
# [10] = A CellTox Green Cytotoxicity Assay to monitor cytotoxicity in HEK293 cells - 40 hour (AID 1224871); further: nearly all actives have a fitted effect of over 45% in size; further: potency means the concentration at half of the fitted maximal effect
# Method in brief: as §3
# [11] = qHTS RealTime-Glo MT Cell Viability Assay in HEK293 cells - 16 hour (AID 1224872)
# Method in brief: as §2
# [12] = qHTS RealTime-Glo MT Cell Viability Assay in HepG2 cells - 8 hour (AID 1224873); further: nearly all actives have a fitted effect of over 55% in size
# Method in brief: as §4
# [13] = A CellTox Green Cytotoxicity Assay to monitor cytotoxicity in HEK293 cells - 24 hour (AID 1224875); further: nearly all actives have a fitted effect of over 45% in size
# Method in brief: as §3
# [14] = A CellTox Green Cytotoxicity Assay to monitor cytotoxicity in HepG2 cells - 16 hour (AID 1224876); further: nearly all actives have a fitted effect of over 45% in size
# Method in brief: (§5)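 Cytotoxicity was tracked as dead-cell DNA fluorescence in HepG2 cells treated with test compounds at 37 C; each time-point value comes from one kinetic series spanning 0, 8, 16, 24, 32 and 40 h.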
# [15] = qHTS RealTime-Glo MT Cell Viability Assay in HepG2 cells - 32 hour (AID 1224877); further: nearly all actives have a fitted effect of over 55% in size
# Method in brief: as §1
# [16] = A CellTox Green Cytotoxicity Assay to monitor cytotoxicity in HepG2 cells - 24 hour (AID 1224878); further: nearly all actives have a fitted effect of over 45% in size
# Method in brief: as §5
# [17] = A CellTox Green Cytotoxicity Assay to monitor cytotoxicity in HepG2 cells - 40 hour (AID 1224879); further: nearly all actives have a fitted effect of over 40% in size
# Method in brief: as §5
# [18] = qHTS RealTime-Glo MT Cell Viability Assay in HEK293 cells - 0 hour (AID 1224880)
# Method in brief: (§6)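 Kinetic, non-lysing viability readout. Seed HEK293 (600/well) with reagent, incubate 5 h at 37 C/5% CO2, pin 23 nL compound in DMSO, incubate at 37 C, read luminescence at 0, 8, 16, 24, 32, 40 h.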
# [19] = A CellTox Green Cytotoxicity Assay to monitor cytotoxicity in HEK293 cells - 32 hour (AID 1224881); further: nearly all actives have a fitted effect of over 40% in size
# Method in brief: as §3
# [20] = qHTS RealTime-Glo MT Cell Viability Assay in HEK293 cells - 40 hour (AID 1224874); settings: RealTime-Glo luminescence; max response: stronger effect = lower value; further: nearly all actives have a fitted effect of over 50% in size
# Method in brief: as §6
structure (smiles),measurement,setting,value
CCOC(C(=O)OCCN(C)C)(c1ccccc1)c1ccccc1,Potency,[1],inactive
same,outcome,[2],inactive
same,Potency,[3],inactive
same,Potency,[4],inactive
same,"activity change, positive = activation",[5]; at 42.5 µM (top of the series),-1.78% (inactive)
same,Potency,[6],inactive
same,Potency,[7],inactive
same,Potency,[8],inactive
same,Potency,[9],inactive
same,Potency,[10],inactive
same,Potency,[11],inactive
same,Potency,[12],inactive
same,Potency,[13],inactive
same,Potency,[14],inactive
same,Potency,[15],inactive
same,Potency,[16],inactive
same,Potency,[17],inactive
same,outcome,[18],inactive
Cc1nc2ccccc2c(=O)n1-c1ccccc1Cl,Potency,[1],27.8 µM (active)
same,outcome,[2],inactive
same,Potency,[3],inactive
same,"activity change, positive = activation",[5]; at 92.4 µM (top of the series),-29.9% (inactive)
same,Potency,[7],21.4 µM (active)
same,Potency,[9],inactive
same,Potency,[10],inactive
same,Potency,[14],inactive
same,Potency,[15],inactive
same,Potency,[16],inactive
same,Potency,[17],inactive
same,outcome,[18],inactive
same,Potency,[19],inactive
CC(C)(C)OOC(C)(C)CCC(C)(C)OOC(C)(C)C,Potency,[1],inactive
same,outcome,[2],inactive
same,Potency,[3],inactive
same,Potency,[4],inactive
same,"activity change, positive = activation",[5]; at 92.4 µM (top of the series),2.37% (inactive)
same,Potency,[7],inactive
same,Potency,[8],inactive
same,Potency,[9],inactive
same,Potency,[10],inactive
same,Potency,[11],inactive
same,Potency,[12],inactive
same,max response,[20],9.43% (inactive)
same,Potency,[13],inactive
same,Potency,[14],inactive
same,Potency,[15],inactive
same,Potency,[17],inactive
same,outcome,[18],inactive
same,Potency,[19],inactive
C1CS1,Potency,[1],inactive
same,outcome,[2],inactive
same,Potency,[3],inactive
same,Potency,[4],inactive
same,"activity change, positive = activation",[5]; at 92.4 µM (top of the series),-0.221% (inactive)
same,Potency,[6],inactive
same,Potency,[7],inactive
same,Potency,[8],inactive
same,Potency,[9],inactive
same,Potency,[10],inactive
same,Potency,[11],inactive
same,Potency,[12],inactive
same,Potency,[13],inactive
same,Potency,[14],inactive
same,Potency,[15],inactive
same,Potency,[16],inactive
same,Potency,[17],inactive
same,outcome,[18],inactive
same,Potency,[19],inactive
CN1CC[C@]23c4c5ccc(O)c4O[C@H]2[C@@H](O)C=C[C@H]3[C@H]1C5,Potency,[1],inactive
same,outcome,[2],inactive
same,Potency,[3],inactive
same,Potency,[4],inactive
same,"activity change, positive = activation",[5]; at 92.4 µM (top of the series),1.06% (inactive)
same,Potency,[7],inactive
same,Potency,[8],inactive
same,Potency,[9],inactive
same,Potency,[10],inactive
same,Potency,[11],inactive
same,max response,[20],1.75% (inactive)
same,Potency,[13],inactive
same,Potency,[14],inactive
same,Potency,[15],inactive
same,Potency,[16],inactive
same,Potency,[17],inactive
same,outcome,[18],inactive
same,Potency,[19],inactive
CCOP(=S)(OCC)Oc1ccc(S(C)=O)cc1 (stereo not given),Potency,[1],inactive
same,outcome,[2],inactive
same,Potency,[3],inactive
same,Potency,[4],inactive
same,"activity change, positive = activation",[5]; at 92.4 µM (top of the series),-5.68% (inactive)
same,Potency,[6],inactive
same,Potency,[7],inactive
same,Potency,[9],inactive
same,Potency,[10],inactive
same,Potency,[11],inactive
same,Potency,[12],inactive
same,max response,[20],6.56% (inactive)
same,Potency,[13],inactive
same,Potency,[14],inactive
same,Potency,[15],inactive
same,Potency,[16],inactive
same,Potency,[17],inactive
same,outcome,[18],inactive
same,Potency,[19],inactive
CC1(C)CC(=O)CC(C)(C)N1[O],Potency,[1],inactive
same,outcome,[2],inactive
same,Potency,[3],inactive
same,Potency,[4],inactive
same,"activity change, positive = activation",[5]; at 92.4 µM (top of the series),-0.242% (inactive)
same,Potency,[6],inactive
same,Potency,[8],inactive
same,Potency,[9],inactive
same,Potency,[10],inactive
same,Potency,[11],inactive
same,Potency,[12],inactive
same,max response,[20],2.69% (inactive)
same,Potency,[13],inactive
same,Potency,[14],inactive
same,Potency,[15],inactive
same,Potency,[16],inactive
same,Potency,[17],inactive
same,outcome,[18],inactive
O=C(O)c1cc(I)cc(I)c1I,Potency,[1],inactive
same,outcome,[2],inactive
same,Potency,[3],inactive
same,Potency,[6],inactive
same,Potency,[7],inactive
same,Potency,[8],inactive
same,Potency,[9],inactive
same,Potency,[10],inactive
same,Potency,[11],inactive
same,Potency,[12],inactive
same,max response,[20],-4.51% (inactive)
same,Potency,[13],inactive
same,Potency,[14],inactive
same,Potency,[15],inactive
same,Potency,[16],inactive
same,Potency,[17],inactive
same,outcome,[18],inactive
same,Potency,[19],inactive
COc1ccc(C(O)(c2cncnc2)C2CC2)cc1 (stereo not given),Potency,[1],inactive
same,outcome,[2],inactive
same,Potency,[3],inactive
same,Potency,[4],inactive
same,"activity change, positive = activation",[5]; at 92.4 µM (top of the series),1.33% (inactive)
same,Potency,[6],inactive
same,Potency,[9],inactive
same,Potency,[10],inactive
same,Potency,[11],inactive
same,max response,[20],0.605% (inactive)
same,Potency,[13],inactive
same,Potency,[14],inactive
same,Potency,[15],inactive
same,Potency,[16],inactive
same,Potency,[17],inactive
same,outcome,[18],inactive
same,Potency,[19],inactive
C[C@H]1[C@@H]2Cc3ccc(O)cc3[C@@]1(C)CCN2C,Potency,[1],inactive
same,outcome,[2],inactive
same,Potency,[3],inactive
same,Potency,[4],inactive
same,"activity change, positive = activation",[5]; at 240 µM (top of the series),8.81% (inactive)
same,Potency,[6],inactive
same,Potency,[7],inactive
same,Potency,[9],inactive
same,Potency,[11],inactive
same,Potency,[14],inactive
same,Potency,[15],inactive
same,Potency,[16],inactive
same,Potency,[17],inactive
same,outcome,[18],inactive
same,Potency,[19],inactive
Cc1nc(N(C)C)nc(OC(=O)N(C)C)c1C,Potency,[1],inactive
same,outcome,[2],inactive
same,Potency,[3],inactive
same,Potency,[6],inactive
same,Potency,[7],inactive
same,Potency,[8],inactive
same,Potency,[9],inactive
same,Potency,[10],inactive
same,Potency,[11],inactive
same,Potency,[12],inactive
same,max response,[20],2.7% (inactive)
same,Potency,[14],inactive
same,Potency,[15],inactive
same,Potency,[16],inactive
same,Potency,[17],inactive
same,outcome,[18],inactive
same,Potency,[19],inactive
CCc1cnc(C2=NC(C)(C(C)C)C(=O)N2)c(C(=O)O)c1 (stereo not given),Potency,[1],inactive
same,outcome,[2],inactive
same,Potency,[3],inactive
same,Potency,[6],inactive
same,Potency,[7],inactive
same,Potency,[8],inactive
same,Potency,[9],inactive
same,Potency,[10],inactive
same,Potency,[11],inactive
same,Potency,[12],inactive
same,max response,[20],1.73% (inactive) and 22.4% (inactive)
same,Potency,[13],inactive
same,Potency,[14],inactive
same,Potency,[15],inactive
same,Potency,[17],inactive
same,outcome,[18],inactive
same,Potency,[19],inactive
O=C(O)C(F)(F)C(F)(F)C(F)(F)C(F)(F)C(F)(F)F,Potency,[1],inactive
same,outcome,[2],inactive
same,Potency,[3],inactive
same,Potency,[6],inactive
same,Potency,[7],inactive
same,Potency,[8],inactive
same,Potency,[9],inactive
same,Potency,[10],inactive
same,Potency,[11],inactive
same,Potency,[12],inactive
same,Potency,[13],inactive
same,Potency,[14],inactive
same,Potency,[15],inactive
same,Potency,[16],inactive
same,Potency,[17],inactive
same,outcome,[18],inactive
same,Potency,[19],inactive
c1ccc2c(c1)-c1cccc3cccc-2c13,Potency,[1],inactive
same,outcome,[2],inactive
same,Potency,[3],inactive
same,Potency,[6],inactive
same,Potency,[9],inactive
same,Potency,[10],inactive and 43.6 µM (active)
same,Potency,[11],inactive
same,Potency,[12],inactive
same,Potency,[13],inactive
same,Potency,[14],inactive
same,Potency,[15],inactive
same,Potency,[16],inactive
same,Potency,[17],inactive
same,outcome,[18],inactive
same,Potency,[19],inactive
CCOC(=O)NC(O)C(Cl)(Cl)Cl (stereo not given),Potency,[1],inactive
same,outcome,[2],inactive
same,Potency,[3],inactive
same,Potency,[6],inactive
same,Potency,[7],inactive
same,Potency,[8],inactive
same,Potency,[9],inactive
same,Potency,[10],inactive
same,Potency,[11],inactive
same,max response,[20],7.58% (inactive)
same,Potency,[13],inactive
same,Potency,[14],inactive
same,Potency,[15],inactive
same,Potency,[17],inactive
same,outcome,[18],inactive
same,Potency,[19],inactive
